Activity calls are given as the source filed them.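 Rule for the calls: active = average half-effect concentration of 10 µM or less in every one of the four cell panels; inactive = the rest.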

For the assay, the system named is H9c2. The assay is described as follows: cardiomyocyte survival under oxidative or metabolic stress – cell-based, panel, H9c2 and HL-1, H2O2, 2-deoxyglucose, ATP luminescence, SAR follow-up (AID 651642). Particulars: H9c2/HL-1 cardiomyocyte H2O2 oxidative damage, mean of runs, with H2O2.
On to `COc1cc(-c2cc(C(=O)Nc3cccc(C(=O)O)c3)c3ccccc3n2)cc(OC)c1OC`, for which the compound was classed as inactive.

For `COc1cc(-c2cc(C(=O)Nc3cccc(C(N)=O)c3)c3ccccc3n2)cc(OC)c1OC`, the compound was classed as active.

As for `COc1cc(-c2cc(C(=O)Nc3cccc(-c4nn[nH]n4)c3)c3ccccc3n2)cc(OC)c1OC`, the call was inactive.

With `COc1cc(-c2cc(C(=O)Nc3cccc(C(=O)Nc4ccccc4)c3)c3ccccc3n2)cc(OC)c1OC`, the call was active.

As for `COc1ccc2c(c1OC)C(=O)N1c3ccccc3C(=O)N(Cc3ccccc3)C21` (centres undefined), the outcome was inactive.

With `COc1ccc2c(c1OC)C(=O)N1c3ccccc3C(=O)N(Cc3cccc(F)c3)C21` (centres undefined), the call was inactive.

Take `COc1cc(-c2cc(C(=O)NCC(=O)Nc3cccc(C(C)=O)c3)c3cc(F)ccc3n2)cc(OC)c1OC`: the compound was classed as active.

For `COc1cc(-c2cc(C(=O)NCC(=O)Nc3cccc(C(C)=O)c3)c3ccccc3n2)cc(OC)c1OC`, the compound was classed as active.

On to `CCOC(=O)c1cccc(NC(=O)c2cc(-c3cc(OC)c(OC)c(OC)c3)nc3cc(Cl)ccc23)c1`, for which the compound was classed as inactive.

On to `COC(=O)CNC(=O)c1cc(-c2cc(OC)c(OC)c(OC)c2)nc2ccccc12`, for which the call was inactive.

As to `COc1cc(-c2cc(C(=O)NCC(=O)Nc3cccc(C(C)=O)c3)c3cc(C)ccc3n2)cc(OC)c1OC`, the outcome was inactive.

As for `COC(=O)CNC(=O)c1cccc(NC(=O)c2cc(-c3cc(OC)c(OC)c(OC)c3)nc3ccccc23)c1`, the compound was called inactive.

As to `COc1cc(-c2cc(C(=O)Nc3cccc(C(C)=O)c3)c3cccc(Cl)c3n2)cc(OC)c1OC`, the compound was called inactive.

Consider `COc1ccc2nc(-c3cc(OC)c(OC)c(OC)c3)cc(C(=O)Nc3cccc(C(C)=O)c3)c2c1`, for which the result was inactive.

Values taken from PubChem BioAssay AID651642 (Sanford-Burnham Center for Chemical Genomics, 2012).
